Hits are enriched below; roughly 2.7% of the tested compounds scored in any of these assays.
ATG4B inh – blocks human ATG4B protease cleavage of LC3 substrate; Q9Y4P1; 340,000 tested, 0.51% active; inhibition, % at 8.33 µM; ATG4B cleavage of LC3-PLA2, NBD-HPC fluorescence, 1 h; in the data active = inhibition above about 40%
SKN-1 block – inhibitors of C. elegans SKN-1 | 360,000 tested, 0.49% active | inhibition, % at 21.8 µM | C. elegans VP596 Pgst-4::GFP/RFP ratio, acrylamide-induced, 24 h;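 active = interference check ratio from 0.5 to 1.5 plus GFP to RFP signal ratio inhibition reaching or exceeding a fixed threshold, cut at about 30% in these data, passing the limit was not always enough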
F508del corr – CFTR F508del correction in bronchial cells; 350,000 tested, 0.36% active; activity (quench increase), % at 7.58 µM; CFBE cells, YFP halide quenching; stimulated with forskolin plus potentiator P3; % fluorescence drop versus neutral controls;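 active = mean added fluorescence quench of at least 8% versus neutral control, with both replicates also reaching 8%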;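 note: cells transiently co-express mutant CFTR-F508del with the halide-sensitive YFP; corrector assay measuring rescue of mutant channel to the surface after 24 h compound exposure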
MPTP block – permeability transition pore inhibition. isolated mouse mitochondria, Ca2+ swelling absorbance, 30 min. inhibition, % at 10 µM. 360,000 tested, 1.4% active. AID 602449;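 active = inhibition of 50% or more, scaled per plate between neutral and stimulator controls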;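 note: 0% = DMSO wells given calcium and 100% = 1 mM EGTA wells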
CendR NRP1 mod – alters CendR peptide binding to human NRP-1; inhibition, % at 25 µM; 360,000 tested, 0.85% active; FAM-RPARPAR peptide binding to NRP-1, fluorescence polarization;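 active = inhibition or corrected inhibition above about 18%, plus a signal ratio from 0.5 to 1.5, limit read from the data, passing the limit was not always enough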
Target sequence (O14786 whole entry, looked up): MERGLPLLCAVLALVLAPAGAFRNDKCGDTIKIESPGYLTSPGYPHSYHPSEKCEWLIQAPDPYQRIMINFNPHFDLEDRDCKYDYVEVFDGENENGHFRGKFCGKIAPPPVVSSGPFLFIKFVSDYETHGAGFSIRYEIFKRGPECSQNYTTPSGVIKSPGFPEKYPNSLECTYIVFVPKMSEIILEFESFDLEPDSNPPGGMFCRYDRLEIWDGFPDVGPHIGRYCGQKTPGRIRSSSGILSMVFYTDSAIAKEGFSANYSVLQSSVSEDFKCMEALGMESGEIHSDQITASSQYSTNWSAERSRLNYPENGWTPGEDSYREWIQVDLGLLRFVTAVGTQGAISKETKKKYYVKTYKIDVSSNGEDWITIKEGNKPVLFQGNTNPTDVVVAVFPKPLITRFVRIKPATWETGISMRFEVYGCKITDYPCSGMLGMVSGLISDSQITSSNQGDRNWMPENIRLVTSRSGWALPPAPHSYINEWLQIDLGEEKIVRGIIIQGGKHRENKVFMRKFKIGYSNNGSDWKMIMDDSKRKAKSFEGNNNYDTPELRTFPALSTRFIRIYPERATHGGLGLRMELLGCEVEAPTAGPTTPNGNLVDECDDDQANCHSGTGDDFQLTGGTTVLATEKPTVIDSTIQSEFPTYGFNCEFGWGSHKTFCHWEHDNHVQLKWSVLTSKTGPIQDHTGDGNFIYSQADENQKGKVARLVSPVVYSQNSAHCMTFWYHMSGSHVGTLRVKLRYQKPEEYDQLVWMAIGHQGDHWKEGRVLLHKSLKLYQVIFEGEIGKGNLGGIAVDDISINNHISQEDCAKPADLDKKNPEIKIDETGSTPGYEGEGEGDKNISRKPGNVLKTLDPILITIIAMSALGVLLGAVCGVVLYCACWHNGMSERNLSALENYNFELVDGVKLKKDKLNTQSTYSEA
Active calls of the source: *; . = not tested or not shown.

SMILES | ATG4B inh | SKN-1 block | F508del corr | MPTP block | CendR NRP1 mod
C=CCN1C(=O)S/C(=C/c2ccsc2)C1=O | -6 | 26 | . | 1 | 0
O=C1c2ccccc2C(=O)c2c1ccc(C(=O)N1CCCCC1)c2NCCO | -4 | 40* | . | 7 | -1
CN(C(=O)CSCC(=O)Nc1ccc(Cl)cc1)C1CCCCC1 | 5 | 37* | 3 | 0 | -5
COc1ccc(C=O)cc1COc1ccccc1F | 8 | -6 | . | -2 | 7
Clc1ccsc1-c1csc(-c2cccnc2)n1 | 9 | 42* | . | 2 | 12
Nc1ccn([C@@H]2O[C@H](C(=O)NCc3ccc4c(c3)OCO4)[C@@H](O)[C@H]2O)c(=O)n1 | . | -9 | 1 | 0 | 26*
C[C@@H]1CN([C@@H](C)CO)C(=O)c2cc(C#Cc3cccnc3)cnc2O[C@@H]1CN(C)C(=O)CC1CC1 | . | . | -1 | . | .
CCC(=O)Nc1cc2c3c(c1)CCC(=O)N3CCC2 | -7 | 10 | 0 | 0 | 26*
COCC(=O)N1CCC2(CC1)CN(C(=O)Nc1ccccc1F)[C@H](CO)c1c2c2ccc(OC)cc2n1C | . | . | 1 | . | .
O=C1OC(c2ccc3ccccc3c2O)(c2ccc3ccccc3c2O)c2ccccc21 | -3 | 2 | 0 | 2 | 26*
O=C(C[C@@H]1CC[C@H](NS(=O)(=O)c2ccc(F)cc2)[C@H](CO)O1)NCCc1ccncc1 | . | . | -2 | . | .
CCC(=O)N1C[C@H](C)[C@@H](OC)CN(C)C(=O)c2cc(NC(=O)C3CCCCC3)ccc2OC[C@@H]1C | . | . | -1 | . | .
NNC(=O)Nc1cccc(C(F)(F)F)c1 | -23 | -3 | 0 | 1 | 6
Cc1noc(C)c1NC(=O)Nc1ccc2c(c1)C(=O)N([C@H](C)CO)C[C@H](C)[C@@H](CN(C)C(=O)NC(C)C)OCCCC[C@@H](C)O2 | . | . | 0 | . | .
CC(C)(C)OC(=O)C[C@H]1C/C=C\C[C@H](CC(=O)N(CCO)Cc2ccccc2)C(=O)NCCOC1=O | 4 | 3 | 0 | 0 | 29*
c1csc(-c2nc(-c3ccc(-c4ccon4)s3)no2)c1 | -5 | 46* | 3 | 3 | -12
C=CCCC(=O)Nc1nc(C)c(-c2csc(Nc3cc(OC)ccc3OC)n2)s1 | -14 | -1 | 8.8* | 0 | -8
COc1ccc(NC(=O)Nc2ccc3c(c2)C(=O)N([C@H](C)CO)C[C@H](C)[C@H](CN(C)C(=O)Nc2ccc(OC)cc2)O3)cc1 | . | . | -1 | . | .
C=CCSc1nnc(-c2ccc(Cl)cc2Cl)o1 | -3 | 86* | . | -1 | 0
COc1ccccc1-c1noc(Cn2cc(S(=O)(=O)N3CCCC3)ccc2=O)n1 | -64 | -1 | 0 | 0 | 18*
CO[C@@H]1CN(C)C(=O)c2cc(NC(=O)C3CC3)ccc2OC[C@@H](C)N(C)C[C@H]1C | . | . | 0 | . | .
COCC(=O)Nc1ccc2c(c1)C(=O)N(C)[C@@H]1CC[C@@H](CC(=O)NCC3CCCCC3)O[C@@H]1CO2 | . | . | 0 | . | .
COc1cc(C(=O)c2cocc2C(=O)c2ccc3c(c2)OCO3)cc(OC)c1OC | -5 | 6 | 13* | 0 | -7
O=C(Nc1nnc(CCN2CCOCC2)s1)C1CCCCC1 | 2 | 10 | . | 0 | 37*
CC(C)(C)c1ccc(-c2cc(-c3ccccc3O)[nH]n2)cc1 | 4 | 16 | 0 | 2 | -7
SMILES | ATG4B inh | SKN-1 block | F508del corr | MPTP block | CendR NRP1 mod
COc1cc2c[n+](C)c3c4ccccc4ccc3c2cc1OC | -12 | 7 | 9.7* | 1 | 15
Cc1nnc(SCCOc2ccccc2)s1 | 4 | 14 | -2 | 0 | 51*
Cc1ccccc1NC(=S)Nc1cccc2cnccc12 | -5 | 3 | -5 | 3 | 2
C/C(=N\NC(=O)c1cc(O)ccc1O)c1cccc(NC(=O)c2cccc(Cl)c2)c1 | -10 | 3 | 1 | -1 | 23*
Cc1c(C(=O)OCC(=O)N2CCC(C)CC2)oc2ccccc12 | 0 | 9 | 1 | -2 | -9
CO[C@H]1CN(C)C(=O)c2ccc(NS(=O)(=O)c3ccccc3Cl)cc2OC[C@@H](C)NC[C@H]1C | . | . | 2 | . | .
Clc1ccc(-c2csc(N3CCSCC3)n2)cc1 | -8 | 50* | -3 | 3 | 4
CCCNC(=O)C[C@@H]1CC[C@H]2[C@@H](COC[C@@H](O)CN2Cc2ccc(Cl)c(Cl)c2)O1 | . | . | -1 | . | .
Cc1oc(-c2ccc(C(F)(F)F)cc2)nc1CN(Cc1ccccn1)C[C@@H]1CCC(=O)N1 | 4 | -10 | 3 | 0 | 31*
O=C(NCc1cccnc1)c1cc(C2CCCCN2C(=O)OCc2ccccc2)on1 (stereo not drawn) | . | 5 | -4 | -1 | -11
CC1CC(C)(C)N(C(=O)CN2CCN(C)CC2)c2ccccc21 (stereo not drawn) | 1 | 2 | -2 | 0 | 3
O=C(C[C@H]1C[C@H]2c3cc(NC(=O)c4ccc5c(c4)OCO5)ccc3O[C@H]2[C@@H](CO)O1)NCCc1ccccc1 | . | . | -4 | . | .
CN(C)c1ccc(Cl)cc1N | 9 | -7 | 3 | -1 | 28*
COc1ccc(NC(=O)N[C@@H]2CC[C@@H](CCn3cc(-c4ccc(F)cc4)nn3)O[C@@H]2CO)cc1 | . | . | 9.2* | . | .
COCCCNS(=O)(=O)c1ccc2c3c(cccc13)C(=O)S2 | -6 | 12 | . | -1 | 29*
O=C(Nc1cccc(F)c1)N1CC(=O)N2[C@H](CO)[C@H](c3ccc(C#Cc4cccnc4)cc3)[C@@H]2C1 | . | . | -1 | . | .
CN1C(=O)c2cc(NC(=O)c3cccc(F)c3)ccc2OC[C@@H]2O[C@H](CC(=O)NCc3ccccc3)CC[C@@H]21 | . | . | 2 | . | .
C[C@@H]1CN([C@@H](C)CO)C(=O)Cc2cc(NC(=O)Cc3ccccc3)ccc2O[C@H]1CN(C)CC1CCCCC1 | . | . | 0 | . | .
COc1ccc(CC(CC(=O)O)C(=O)NCc2ccccc2)cc1 (stereo not drawn) | 3 | 6 | -2 | -2 | 1
COc1cc(C(=O)NN=Cc2ccc(N(C)C)cc2)cc(OC)c1OC | . | -8 | 2 | 1 | 7
COC(=O)c1ccc(C#Cc2ccccc2)o1 | 5 | 37* | -2 | 2 | 11
COc1ccccc1N1CCN(CCCOc2ccc(F)cc2)CC1 | 6 | -22 | . | 1 | 14
CC(=O)c1ccc(S(=O)(=O)Oc2ccc(-c3ccc(C(=O)O)cc3)cc2)cc1 | -11 | -1 | 0 | -1 | 26*
O=C(Nc1ccc2snnc2c1)N1CCSCC1 | 0 | 39* | . | 3 | 14
